Reference: the supplement of paper PMC3334620
The full ranking holds about 33,000 sequences; the median of “E-score (-0.5 to 0.5)” is about -0.035, and the highest 2% start at about 0.35. The sample as a whole holds a higher share of the highest values than the screen did.

Each sequence was assayed against T1, Pdr3 (UniProt P33200) (assay: PBM E-score (8-mer binding enrichment) (E-score (-0.5 to 0.5)); higher = stronger / more preferred TF binding). Conditions: protein concentration: 200 nM; construct: GST-full length.
T1 sequence: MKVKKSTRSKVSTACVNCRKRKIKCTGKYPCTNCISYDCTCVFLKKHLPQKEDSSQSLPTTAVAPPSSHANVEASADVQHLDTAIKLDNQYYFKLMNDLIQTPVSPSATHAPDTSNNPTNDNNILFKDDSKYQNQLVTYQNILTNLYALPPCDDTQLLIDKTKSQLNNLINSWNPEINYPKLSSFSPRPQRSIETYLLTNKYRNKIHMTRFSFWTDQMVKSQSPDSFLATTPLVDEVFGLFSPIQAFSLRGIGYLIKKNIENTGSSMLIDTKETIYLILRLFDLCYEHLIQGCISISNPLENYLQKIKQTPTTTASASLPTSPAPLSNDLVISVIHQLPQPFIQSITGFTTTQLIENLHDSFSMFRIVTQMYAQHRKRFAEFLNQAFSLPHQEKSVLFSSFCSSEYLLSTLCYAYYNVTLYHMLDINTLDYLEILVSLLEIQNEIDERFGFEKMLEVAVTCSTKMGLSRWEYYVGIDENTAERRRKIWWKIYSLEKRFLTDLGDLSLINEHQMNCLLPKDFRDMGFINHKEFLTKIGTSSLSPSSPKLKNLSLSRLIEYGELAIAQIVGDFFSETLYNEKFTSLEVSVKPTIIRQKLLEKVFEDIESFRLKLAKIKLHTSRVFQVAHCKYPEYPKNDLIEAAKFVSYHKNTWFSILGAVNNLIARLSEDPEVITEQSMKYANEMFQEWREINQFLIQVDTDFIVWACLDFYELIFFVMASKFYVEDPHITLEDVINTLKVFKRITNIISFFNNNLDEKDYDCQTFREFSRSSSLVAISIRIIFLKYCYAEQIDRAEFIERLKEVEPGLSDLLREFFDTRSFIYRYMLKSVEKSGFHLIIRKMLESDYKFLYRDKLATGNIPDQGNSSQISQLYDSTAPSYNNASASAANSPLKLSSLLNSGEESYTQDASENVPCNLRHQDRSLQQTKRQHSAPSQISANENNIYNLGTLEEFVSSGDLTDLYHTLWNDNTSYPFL
Method in brief: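 E-scores (a modified Wilcoxon-Mann-Whitney statistic) were assigned by the Universal PBM Analysis Suite to every ungapped eight-base word pooled with its reverse complement. The input came from universal all-10-mer Agilent arrays made double-stranded by primer extension and probed with GST-tagged yeast transcription factors at about 100-200 nM. Fluorescent anti-GST detected bound protein, and masliner normalised the scans.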

| Sequence | PBM E-score |
| --- | --- |
| AGGGACAG | -0.3 |
| ATCGCCGA | 0.154 |
| GCGGATAA | 0.342 |
| GGATACCA | 0.212 |
| GACCCGGC | 0.294 |
| CACCCGTA | 0.151 |
| ATCCGGCA | 0.255 |
| AGTCGACC | 0.0168 |
| ACAGAGCC | -0.128 |
| CGTCGGAG | 0.178 |
| CCGTGTCA | 0.24 |
| CCCGGGCG | 0.421 |
| AGCGCGGG | 0.324 |
| GTCCGGCA | 0.295 |
| TACGGAGA | 0.178 |
| CTGATGCA | 0.0307 |
| AGGGTTAT | -0.0536 |
| GCCGGAAA | 0.42 |
| ACGCCGGC | 0.385 |
| TGGAAACA | -0.184 |
| CATCTCCG | 0.377 |
| CATCCCGG | 0.431 |
| AACACGGA | 0.374 |
| AAGCGGTC | 0.00531 |
| GAGGTGTA | -0.13 |

| Sequence | PBM E-score |
| --- | --- |
| CGCCTCAC | 0.152 |
| ATCAGCGC | 0.207 |
| CCGGAAAC | 0.447 |
| CCCGACCA | 0.155 |
| CAGGGACA | 0.0593 |
| CCGAGCCG | 0.359 |
| GACCGGGA | 0.304 |
| GTGCGGGA | 0.252 |
| CGGCAGCC | 0.358 |
| GAGCGAAA | 0.146 |
| AATATTCA | 0.0722 |
| CCACATTC | 0.0586 |
| ATCCGGGA | 0.313 |
| ACGGATCC | 0.445 |
| CGGATACA | 0.364 |
| CCCTCCGG | 0.265 |
| AAGCATCT | -0.243 |
| GTTTCCCA | 0.0393 |
| CCGCGGGC | 0.484 |
| GGCCGGAC | 0.216 |
| AGGAAACG | -0.0809 |
| AAGATTCG | 0.108 |
| CCTAACTA | -0.0709 |
| GTGACGGA | 0.31 |
| ATTCCGAG | 0.449 |

| Sequence | PBM E-score |
| --- | --- |
| ATCCCGTC | 0.311 |
| ATAGAAAG | -0.0611 |
| AAGAGATA | -0.206 |
| GAGTACTC | 0.0872 |
| GTGCCGTA | 0.0678 |
| CAGTTCCG | 0.473 |
| ATCTGGTC | -0.051 |
| ACGGAGCC | 0.305 |
| CAGCCGGA | 0.398 |
| CAAATGCG | 0.0429 |
| AGTGCCTC | -0.229 |
| GTCCCTGA | -0.23 |
| GCGGAACA | 0.474 |
| AGGAAAGC | -0.105 |
| GTCCGAAA | 0.264 |
| CAGGATCG | 0.0205 |
| CGGTTCCC | 0.153 |
| CACGCGGG | 0.0841 |
| CCCGCGAA | 0.206 |
| AACGGAAA | 0.464 |
| GGGGCGGA | 0.359 |
| GCTGGTAC | 0.029 |
| AGGAACTA | 0.0717 |
| CATCCGGG | 0.261 |
| AGCCCCAT | -0.0914 |

| Sequence | PBM E-score |
| --- | --- |
| CCGGAGCA | 0.401 |
| CAGCCACG | 0.145 |
| AATTCCGA | 0.423 |
| CTCCGAGA | 0.274 |
| CTCGGAGA | 0.312 |
| GGGCGGAA | 0.414 |
| AGCCGGCA | 0.339 |
| ATCACGGA | 0.391 |
| GTCCGTTA | 0.321 |
| CCGGATAA | 0.396 |
| AAAGGGAT | -0.154 |
| AAGCCTGT | 0.028 |
| AATTCGCA | 0.255 |
| GCCTCGGA | 0.308 |
| CGGCACAA | 0.121 |
| ATCCGTGG | 0.428 |
| CACCCGAG | 0.204 |
| ACGGTAAA | 0.0442 |
| CGGAATAC | 0.427 |
| CCTAGACG | 0.012 |
| GGATTTGA | -0.0356 |
| ATCCGTTC | 0.322 |
| CCGGCCGG | 0.472 |
| AGGTTCCC | -0.0087 |
| CCGCCGGC | 0.401 |

| Sequence | PBM E-score |
| --- | --- |
| TGGGAAAA | -0.104 |
| CGCTGTAG | -0.00377 |
| CAGAAGGC | 0.0006 |
| AGCCCGGC | 0.264 |
| CGGCGGTC | 0.145 |
| CACGCGTG | 0.283 |
| CCGCCAGC | 0.105 |
| TACCCGTA | 0.0329 |
| CGGGGTGA | 0.214 |
| AGAAGCAC | -0.185 |
| CGCCCGGA | 0.396 |
| CCCGGCAG | 0.303 |
| ATATTCCA | 0.128 |
| AGTATTGC | -0.0115 |
| ACCGGCTC | 0.122 |
| ATGAGAAG | -0.162 |
| AACCCTGT | -0.104 |
| ACGCAAGT | -0.255 |
| ATTCGGAA | 0.415 |
| CCCTGCTA | -0.0619 |
| ATTGCGAA | -0.0818 |
| CTCGCTGC | 0.00281 |
| AGATCCGA | 0.169 |
| GTTGTGAA | -0.142 |
| AGCCGGCG | 0.372 |

| Sequence | PBM E-score |
| --- | --- |
| GCACGGCA | 0.103 |
| AGTTCCGA | 0.456 |
| ATCGGATC | 0.301 |
| GCCGCCGA | 0.292 |
| CAAGGCGA | -0.174 |
| AGCTAGTC | -0.0629 |
| CCGGGCCA | 0.346 |
| ATAGTCAT | -0.0921 |
| GTCCCGTA | 0.159 |
| ACGCCGAC | 0.163 |
| CAGTCTGC | -0.173 |
| AATACGGA | 0.351 |
| AGGATAAC | -0.212 |
| TCAACGAA | 0.0322 |
| ACTAGAAA | -0.213 |
| ATTCCGAC | 0.413 |
| CCGGTCCG | 0.414 |
| ACGACGGA | 0.328 |
| CCCGGATA | 0.34 |
| GCGCGGTA | 0.28 |
| GCAGGATA | -0.0657 |
| AACCGCGT | 0.141 |
| ATACCGGA | 0.303 |
| CTTTCCAA | -0.0271 |
| CGCCGGTA | 0.13 |

| Sequence | PBM E-score |
| --- | --- |
| CGCGCGCA | 0.347 |
| AATGCCGA | 0.219 |
| AGCTTCGA | -0.102 |
| AATTTGTG | 0.159 |
| AGGAAATA | 0.121 |
| AACCAGAG | -0.12 |
| AGTCTGAT | -0.133 |
| CTAGGTTC | 0.154 |
| GAATAGGA | 0.0694 |
| GGGGATTA | 0.162 |
| GCGGATCC | 0.409 |
| TCCTACAA | 0.00772 |
| CCCGGAGC | 0.39 |
| AGGAAGCG | 0.0228 |
| TACGGCCA | -0.0624 |
| AAACGGAT | 0.377 |
| CTCCCCGA | 0.053 |
| GTGCAAAA | -0.168 |
| TTCCGCAA | 0.404 |
| AGCCGGAC | 0.345 |
| CTACGGAG | 0.246 |
| TGCGCCAA | 0.053 |
| ATCCTGGC | -0.0357 |
| CCCGTGGA | 0.395 |
| AAAACCCG | 0.319 |

| Sequence | PBM E-score |
| --- | --- |
| CCAATTAC | -0.099 |
| ACGCGCGC | 0.238 |
| CGGAAACG | 0.396 |
| AAAGTTAC | -0.127 |
| AGCGGGTA | 0.0103 |
| AGGCGTAC | -0.182 |
| AAAAATGG | 0.0817 |
| ACTCCCGA | 0.0347 |
| TAACGGTA | 0.0452 |
| GCAGCTCC | 0.144 |
| GCGGGTGA | 0.26 |
| AGCGGGCA | -0.048 |
| CGATTCCG | 0.466 |
| TCACTGAA | 0.0661 |
| CCGAGAAG | 0.183 |
| GCGTAGCA | 0.0185 |
| AGCACTTA | -0.102 |
| CCGGAGAC | 0.37 |
| AGGCATTG | -0.0729 |
| ACTCAACC | -0.035 |
| AGGATCCC | 0.152 |
| AAACGTCA | -0.149 |
| AAGACCAA | -0.0835 |
| ACGGGAAG | 0.133 |
| CGGTCGAA | 0.0584 |

| Sequence | PBM E-score |
| --- | --- |
| GTCACGCA | -0.0717 |
| GCTAGAGC | -0.272 |
| CGCGGACA | 0.361 |
| CACCGCGC | 0.166 |
| ACGGACCT | 0.275 |
| CGCTATCC | 0.158 |
| CCCGGATC | 0.419 |
| TATTCCCA | 0.0626 |
| GACAAACC | -0.0403 |
| ATCCCTGG | -0.0752 |
| TTATGGAA | 0.0348 |
| ATCCGAAG | 0.22 |
| CGGAAAAG | 0.415 |
| GACAAGTA | 0.00093 |
| CCGCCACC | 0.0657 |
| AGGGAAAC | -0.104 |
| CAGCGGAC | 0.176 |
| GCGGAGCA | 0.304 |
| CTCGCGCA | -0.029 |
